# Screening results (PubChem)
# aSyn 5UTR inh: MLPCN primary screen, SNCA 5' untranslated region; alpha-synuclein 5'UTR reporter, inhibitor activity; inhibition, % (tested at 7.5 µM); 300,000 compounds, 0.82% hits; in the data active = inhibition above about 60%;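 note: H4 neuroglioblastoma cells stably carrying SNCA 5'UTR luciferase fusion; 0% = DMSO wells and 100% = positive control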
# ANO1 activ: mouse TMEM16A channel activation, primary screen; Q8BHY3; HEK293 TMEM16A/YFP-H148Q/I152L, iodide quench fluorescence; hits give low values; B-score at 10 µM; 340,000 compounds, 0.3% hits;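 active = fluorescence-ratio B-score plate-corrected deviation score at least 3 library SD below zero, with starting fluorescence score within 5 deviations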;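 note: channel opened by trigger with iodide after compound preincubation; score built on the fluorescence ratio of max minus min over baseline; more negative score means more quench and so TMEM16A activation or potentiation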
# Target sequence (Q8BHY3 whole entry, looked up): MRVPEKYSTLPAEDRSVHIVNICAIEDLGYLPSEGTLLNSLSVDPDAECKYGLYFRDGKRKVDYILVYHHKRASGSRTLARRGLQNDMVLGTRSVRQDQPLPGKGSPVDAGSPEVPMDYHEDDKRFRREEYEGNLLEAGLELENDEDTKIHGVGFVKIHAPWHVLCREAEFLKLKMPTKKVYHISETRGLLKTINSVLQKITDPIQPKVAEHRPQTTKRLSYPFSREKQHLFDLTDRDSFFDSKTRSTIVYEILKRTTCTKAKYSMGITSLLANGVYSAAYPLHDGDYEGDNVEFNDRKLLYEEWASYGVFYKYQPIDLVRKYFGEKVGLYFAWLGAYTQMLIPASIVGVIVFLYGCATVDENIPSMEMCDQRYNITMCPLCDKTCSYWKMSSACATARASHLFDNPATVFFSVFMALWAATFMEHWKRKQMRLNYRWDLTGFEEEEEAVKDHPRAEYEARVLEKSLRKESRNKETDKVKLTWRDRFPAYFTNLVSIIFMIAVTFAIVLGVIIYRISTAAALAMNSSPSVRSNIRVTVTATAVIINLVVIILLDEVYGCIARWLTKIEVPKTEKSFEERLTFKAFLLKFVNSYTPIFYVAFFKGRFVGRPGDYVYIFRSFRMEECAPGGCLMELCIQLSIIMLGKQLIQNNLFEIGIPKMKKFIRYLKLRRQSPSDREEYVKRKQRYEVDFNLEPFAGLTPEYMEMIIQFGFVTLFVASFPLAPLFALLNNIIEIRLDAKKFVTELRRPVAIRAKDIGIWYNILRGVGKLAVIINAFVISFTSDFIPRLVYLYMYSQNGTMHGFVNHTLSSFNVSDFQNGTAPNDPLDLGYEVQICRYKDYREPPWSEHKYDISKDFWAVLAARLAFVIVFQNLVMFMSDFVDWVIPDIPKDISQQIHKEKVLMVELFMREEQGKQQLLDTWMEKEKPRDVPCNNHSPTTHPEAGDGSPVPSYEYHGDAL
# 697 NFkB inh: inhibitors of the PMA/ionomycin-induced NF-kB reporter in 697 B cells; 697 B-cell NF-kB luciferase reporter, 16 h; inhibition, % at 4 µM; 330,000 compounds, 0.33% hits; in the data active = inhibition above about 35%
# ANO1 block: inhibitors of mouse TMEM16A calcium-activated chloride channel | 310,000 compounds, 1.2% hits | Q8BHY3 | normalized B-score (activity score, 25-100; higher = stronger inhibition) at 10 µM | HEK293 TMEM16A/YFP iodide influx fluorescence, ionomycin | AID 588511;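 active = ratio plate-corrected score three or more library SD toward inhibition, starting fluorescence score within five deviations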;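 note: score derived from kinetic fluorescence span divided by baseline fluorescence per well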
# Jurkat NFkB inh: inhibitors of the PMA/ionomycin-induced NF-kB reporter in Jurkat cells; PMA/ionomycin-induced NF-kB luciferase reporter, luminescence; inhibition, % at 4 µM; 330,000 compounds, 0.53% hits; in the data active = inhibition above about 50%
# KLF5 inh: kruppel-like factor 5 inhibition | inhibition, % at 5 µM | DLD-1 KLF5 promoter-luciferase reporter, luminescence | 290,000 compounds, 0.23% hits;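 active = inhibition above a per-plate limit of that plate's mean compound inhibition plus 3 SD, cut at about 60% in these data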;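 note: 0% = DMSO wells and 100% = LY294002 at 200 µM; higher means less KLF5 promoter-driven luciferase light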
# * = called active by the depositor; i = inactive; / = no result given. A selection: hits, their analogues and other compounds. The true share with any hit is near 2.5%.
SMILES,aSyn 5UTR inh,ANO1 activ,697 NFkB inh,ANO1 block,Jurkat NFkB inh,KLF5 inh
CCS(=O)(=O)c1ncc(Cl)c(C(=O)Nc2ccc(S(=O)(=O)N3CCCC(C)C3)cc2)n1 (stereo unspecified),72*,i,-156,i,19,55
CN(Cc1cnccn1)C(=O)CC1C(=O)NCCN1Cc1c(F)cccc1Cl (stereo unspecified),4,i,15,i,11,-18
CN1C(=O)/C(=C/c2cn(CC(=O)NCc3ccco3)c3ccccc23)NC1=S,26,/,-8,i,-14,18
O=C(c1ccc(Cl)cc1)N(Cc1ccco1)C1CCS(=O)(=O)C1 (stereo unspecified),-17,i,14,i,0,15
COc1ccc([C@H]2Oc3cc(O)cc(O)c3C(=O)C2[C@@H]2C(=O)c3c(O)cc(O)cc3O[C@@H]2c2ccc(OC)cc2)cc1 (stereo partly specified),16,/,29,100*,-7,/
COc1nc(=O)n(C2CCCO2)cc1C (stereo unspecified),/,i,/,/,/,/
CC(Oc1ccc(C(C)(C)C)cc1)c1ccnc2nc(/N=C/N(C)C)nn12 (stereo unspecified),21,i,-12,25*,12,-36
CCCCCCCCCCOC(=O)Cn1c(COc2ccc(Cl)cc2)[n+](C)c2ccccc21,83*,i,-1,i,33,-21
COc1ccc2nc(NC(=S)NC(=O)c3ccco3)sc2c1,-133,i,-183,i,-77,-117
CCOC(=O)c1c(C)c(C(=O)Nc2ccc3c(c2)OCO3)c(C)n1C,-36,i,15,i,-6,-26
COc1ccc(-n2c(C)cc(C(=O)Cn3nnc4ccccc4c3=O)c2C)cc1,-18,i,-22,i,-10,-19
CCN(Cc1ccccc1)C(=O)c1nn(-c2ccc(OC)cc2)c(=O)c2c1c1ccccc1n2C,-4,i,-1,i,10,-16
COc1c(O)cccc1[C@@H](O)C1CCN(CCc2ccc(F)cc2)CC1,-1,i,18,i,-1,/
CC(=O)N=c1c(C#N)cc2c(=O)n3ccccc3nc2n1CCCOC(C)C,-18,i,5,i,3,21
COc1cccc(C2C3=C(CC(C)(C)CC3=O)Nc3n[nH]c(C)c32)c1 (stereo unspecified),5,i,-16,i,-6,-12
COc1ccc(CN2C(=O)c3ccccc3C(/C=N\OCc3ccc(F)cc3)C2=O)cc1 (stereo unspecified),-17,i,14,25*,4,-34
O=C(CN1C(=O)NC2NC(=O)NC21)N/N=C/c1ccc(F)cc1 (stereo unspecified),3,-7.5*,1,i,0,-30
Cc1cc(C)cc(NC(=O)CSc2nc(=O)n3cc(C)ccc3n2)c1,3,i,-3,i,17,/
CCOC(=O)C1=C(c2ccccc2)NC(=O)NC1c1ccc(O)c(Cl)c1 (stereo unspecified),8,-11*,-3,i,-5,-20
CC1=C(C)/C(=N\OS(=O)(=O)c2ccc(C)cc2)C=CC1=O,/,-4.8*,/,25*,/,-19
c1ccc(NCc2cccnc2)cc1,/,i,5,i,-4,-20
O=C(OCn1ncc(Br)c(Br)c1=O)c1ccc(F)cc1,64*,i,-37,i,27,26
Cc1cc(-c2ccc(C(=O)O)s2)cnc1N,-56,i,-62,i,-5,-43
COc1cccc(CNc2ccc3[nH]c(=O)[nH]c3c2)c1OCc1ccccc1F,3,i,-33,i,-10,-7
C#CCN(CC=C)C(=O)c1ccc(OC2CCN(S(=O)(=O)N(C)C)CC2)cc1,-40,i,-62,i,-42,-51
SMILES,aSyn 5UTR inh,ANO1 activ,697 NFkB inh,ANO1 block,Jurkat NFkB inh,KLF5 inh
CCCN1C=CC(=CC=C(C#N)C#N)C=C1,-14,-6.5*,5,i,-5,-6
CCN(Cc1ccccc1)c1c(C(=O)O)cnc2c1cnn2C,-9,-4.8*,10,i,9,-6
CC(C)OCCCN(C)C1CCN(S(=O)(=O)c2ccc(-c3cc(C(F)(F)F)no3)s2)CC1,31,i,-9,i,12,3
CCC(=O)NC(c1ccccc1OC)c1ccc2cccnc2c1O (stereo unspecified),80*,i,-17,i,30,35
CCCc1cc(-c2n[nH]c(C)c2-c2ccc(C(=O)OCC)o2)c(O)cc1O,-4,i,9,i,-11,-14
CCCCC(=O)NC(c1ccccc1Cl)c1ccc2cccnc2c1O (stereo unspecified),83*,i,-26,i,41,71*
O=C(O)c1nn(Cc2nc3ccccc3o2)c(=O)c2ccccc12,5,-4.8*,11,i,3,3
Cc1ccnc(NC(=O)CCC(=O)c2cccs2)c1,84*,i,-146,i,-31,/
Cc1cccc(Oc2ccc(NC(=O)c3ccccc3C(=O)O)cc2)c1C,-10,i,10,i,16,-24
CCC(C)Nc1nc(-c2ccccn2)nc2ccccc12 (stereo unspecified),69*,i,-18,i,-6,-7
COCCNc1nc(N)c([N+](=O)[O-])c(NC2CCCCC2)n1,68*,i,-26,i,13,4
COc1ccc(-c2cc3nc[nH]c(=O)c3s2)cc1,-31,i,-85,i,-37,-37
COc1ccc(C2/C=C\CN(C(=O)Nc3ccc(C(F)(F)F)cc3)CC(=O)N2Cc2ccc(F)cc2)cc1 (stereo unspecified),71*,i,-4,i,12,/
COc1ccc2sc3ccccc3c(=O)c2c1OC,-145,i,-8,i,-32,-14
C[C@H](CO)N1C[C@H](C)[C@@H](CN(C)C(=O)Nc2ccc3c(c2)OCO3)Oc2c(NC(=O)Nc3ccc4c(c3)OCO4)cccc2C1=O,/,i,22,/,7,/
CN(Cc1ccccc1F)C(=O)c1ccccc1Sc1ccccc1C#N,-1,i,-36,i,-13,-6
CCOc1ccc(-n2ccc(=O)c(C(=O)Nc3ccc(S(=O)(=O)Nc4nccs4)cc3)n2)cc1,-1,-23*,4,i,-4,-3
O=C(Nc1ncc(Cc2cccc(Cl)c2)s1)c1cccs1,-192,i,-118,i,-40,-44
CCc1cccc(NC(=O)C2CCCN(c3ncnc4c3nc3n4CCCCC3)C2)c1 (stereo unspecified),-3,i,-19,i,8,-22
O=C(CN1CCOCC1)Nc1ncc(Cc2cccc3ccccc23)s1,21,i,2,25*,4,-1
N/C(=N\OC(=O)c1cccc2ccccc12)c1ccccn1,102*,i,-220,i,-67,-17
CCC(=O)c1ccc(OCC(=O)OCC(=O)Nc2ccc(C)c(S(=O)(=O)N3CCCCC3)c2)cc1,/,i,-8,/,-11,/
Cc1nc(N2CCN(C(=O)COc3ccccc3)CC2)c2c(C)c(C)sc2n1,36,i,-7,100*,4,-6
Cn1c(N)c(C(=O)COc2ccc(C#N)cc2)c(=O)n(C)c1=O,0,-9.1*,14,i,-8,-18
CCC(CC)C(=O)Nc1ccc(C)c(O)c1,-4,-9.6*,6,i,-7,-35
COc1ccc(N(CC(=O)Nc2ccc(OC)cc2OC)S(=O)(=O)c2ccccc2)cc1,-9,i,16,i,2,-10
